From PubChem BioAssay AID1626 (SRMLSC, 2009) come the findings set out here.

Where “and” joins values, the source holds several entries; their conditions need not be identical. Equal values may be shown once. Hit rate of the full screen: of about 220,000 compounds, about 2,000 (0.91%) were called active. Not shown: some 2% with an inconclusive outcome. Not all results are given here. Measured potencies and affinities stand elsewhere. Values without a mark were called inactive. No stated cut-off is given here; in the data, inconclusive means inhibition above about 80% without an active follow-up result; inactive means below that; test concentration not stated here.

For orientation: inhibition means the change of the read-out against control, counted positive when it falls.

This test in a line: M. tuberculosis H37Rv growth inhibitors, H37Rv strain (AID 1626).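 Further: bacteria incubated seven days before Alamar blue readout; 0% = bacteria only wells and 100% = bacteria with antibiotic wells.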 The following applies: stronger effect = higher value, concentration not given here.
On to `Cn1cnc([N+](=O)[O-])c1Nc1cccc(O)c1`, for which the inhibition was -3.69%.
The figure for `CC(=O)CSc1nc2ccc(Nc3nc(N4CCOCC4)nc(N4CCOCC4)n3)cc2s1` is 4.02%.
Turning to `Cc1cccc(Nc2nc(NCc3ccco3)nc(N3CCOCC3)n2)c1`, the inhibition was -1.15%.
Turning to `COc1ccc(Nc2nc(NCc3ccco3)nc(N3CCOCC3)n2)cc1`, the inhibition is -1.04%.
For the molecule `O=C(CSc1nc2ccc(Nc3nc(N4CCCC4)nc(N4CCCC4)n3)cc2s1)NCc1ccco1`, the inhibition was 68.7%.
For the molecule `O=C(Cn1cc[n+](Cc2ccccc2)c1)c1ccc([N+](=O)[O-])cc1`, the inhibition was 14%.
The figure for `O=C(Cn1c[n+](CC(=O)c2ccc([N+](=O)[O-])cc2)cn1)c1ccc([N+](=O)[O-])cc1` is -5.51% and -5.64%; for `Cc1ccc2oc(=O)c(/C=C(\O)c3cccs3)nc2c1` it is -2.1%; for `Cc1ccc(/C(O)=C/c2nc3cc(C)ccc3oc2=O)cc1` it is 16.9%.
The figure for `O=c1oc2cc([N+](=O)[O-])ccc2nc1/C=C(O)/C=C/c1ccccc1` is -2.36%.
Take `O=c1oc2cc([N+](=O)[O-])ccc2nc1/C=C(\O)c1cccc(Br)c1`: the inhibition is -3.89%.
As for `O=c1oc2ccccc2nc1/C=C(O)/C=C/c1ccc(F)cc1`, the inhibition is 63.9%.
For `Cc1ccc2oc(=O)c(/C=C(\O)c3ccccc3)nc2c1`, the inhibition is -10.4%.
Take `Cc1ccc2oc(=O)c(/C=C(\O)c3sc(C)nc3C)nc2c1`: the inhibition is -8.77%.
For `C/C(O)=C\c1nc2ccccc2oc1=O`, the inhibition is 75.9%.
As to `C=CCc1cc(OC)ccc1OCCOCCN1CCc2ccccc2C1`, the inhibition was 6.94%.
As to `COc1cccc(CNc2ccc(F)c(Cl)c2)c1`, the inhibition was 12.1%.
To `OCCC1CN(Cc2cccnc2)CCN1CCc1ccccc1` (stereo not given) belongs -0.305%.
Regarding `Cc1ccc(-c2c[n+](CC(=O)c3cccs3)c3n2CCC3)cc1`, the inhibition was 18.1%.
Regarding `O=C(C[n+]1cc(-c2ccc(F)cc2)n2c1CCC2)c1cccs1`, the inhibition was 0.03%.
For `COc1ccc(-c2c[n+](CC(=O)N3c4ccccc4Sc4ccccc43)c3n2CCC3)cc1`, the inhibition was 78.6%.
Regarding `O=C(C[n+]1cc(-c2ccc(Cl)cc2)n2c1CCCCC2)c1ccccc1`, the inhibition was -4.68%.
The figure for `O=C(C[n+]1cc(-c2ccccc2)n2c1CCCCC2)c1ccc(Cl)cc1` is 18.6%; for `O=C(C[n+]1cc(-c2ccc(F)cc2)n2c1CCC2)OCc1ccccc1` it is -9.6%.
As for `O=C(C[n+]1cc(-c2ccccc2)n2c1CCC2)c1cccs1`, the inhibition was -2.31%.
For `O=C(C[n+]1cc(-c2ccccc2)n2c1CCC2)OCc1ccccc1`, the inhibition is -7.15%.
As to `O=C1CC(SCCc2nc3ccccc3[nH]2)C(=O)N1c1ccc(F)cc1` (stereo not given), the inhibition was -1%.
The figure for `CS(=O)(=O)N(CC(=O)NC1CCCC1)Cc1ccc(Cl)cc1` is -2.78%.
`Cc1nc(Cl)c(C(=O)NC(C)(C)C)c(C)c1Cl`: the inhibition is -4.14%.
As to `COc1ccc(N2C(=O)CCC(C(=O)NCc3ccccn3)C2c2ccc(OC)c(OC)c2)cc1` (stereo not given), the inhibition is -14.1%.
With `CC(=O)N1CCN(c2ccc([N+](=O)[O-])cc2C=C2C(=O)NC(=O)NC2=O)CC1`, the inhibition was 7.44%.
For `CSc1nc2ccccc2n1CC(=O)Nc1ccccc1`, the inhibition is -4.24%.
Regarding `Cc1[nH]c2ccc(C(=O)OCCN(C)C)cc2c1C`, the inhibition was -4.75%.
Turning to `O=C(C[n+]1cc(-c2ccc(Cl)c(Cl)c2)n2c1CCC2)OCc1ccccc1`, the inhibition is 4.51%.
As for `O=C(C[n+]1cc(-c2ccc(Cl)c(Cl)c2)n2c1CCC2)c1cccs1`, the inhibition is 3.68%.
Turning to `CCOCCCNCc1ccc(OC)cc1`, the inhibition is -2.12%.
The figure for `N#Cc1nc(-c2ccccc2F)oc1NCCc1ccccn1` is 4.27%; for `Cc1cc(C)cc(NC(=O)Nc2ccc3c(c2)N(C)C(=O)CS3)c1` it is 1.91%.
The figure for `CCC1CCC/C1=N\NC(=O)c1cc(C)[nH]n1` (stereo not given) is -7.04%; for `NNC(=O)COc1ccccc1[N+](=O)[O-]` it is -1.65%.
For `CC(C)(C)C(=O)COc1ccccc1[N+](=O)[O-]`, the inhibition was 0.09%.
The figure for `CC(C)(Oc1ccc(Cl)cc1)C(=O)N/N=C/c1cn[nH]c1-c1ccccc1` is -0.17%.
As for `CC1CCC2(CC1)OCC1(CCC3(COC4(CCC(C)CC4)OC3)C1=O)CO2` (stereo not given), the inhibition was -1.15%.
For `CCCCOc1ccc(C(=O)NCC(=O)NCC(=O)OCC)cc1`, the inhibition was 5.43%.
As for `CCOC(=O)CNC(=O)CNC(=O)c1ccc(OC)cc1`, the inhibition was -5.13%.
With `Cc1ccc(S(=O)(=O)N(C)C)cc1-n1c(SCC(=O)Nc2ccccc2)nc2ccccc2c1=O`, the inhibition was 1.63%.
Regarding `Cn1ccnc1Sc1cc(NCCCO)c([N+](=O)[O-])c2nonc12`, the inhibition is 2.79%.
On to `CCOC(=O)N1CCN(c2cc(NCCO)c([N+](=O)[O-])c3nonc23)CC1`, for which the inhibition is -2.1%.
With `Cc1nnc(Sc2cc(NCCCO)c([N+](=O)[O-])c3nonc23)s1`, the inhibition was -2.43%.
The figure for `Cc1nnc(Sc2cc(NCCO)c([N+](=O)[O-])c3nonc23)s1` is -7.45%; for `COC(=O)CNC(=O)COC(=O)/C=C/c1ccccc1[N+](=O)[O-]` it is 3.19%; for `Cc1ccc(S(=O)(=O)NCCc2nnc3ccc(NCCCOC(C)C)nn23)cc1` it is 0.94%.
On to `CC1(c2cc([N+](=O)[O-])cc([N+](=O)[O-])c2)CC(C)(C)N(C(=O)c2ccccc2)c2ccccc21` (stereo not given), for which the inhibition was 2.82%.
As for `CC1(c2ccc([N+](=O)[O-])cc2)CC(C)(C)N(C(=O)c2ccccc2)c2ccccc21` (stereo not given), the inhibition is 6.73%.
`CC(=O)C1=C(O)C(=O)N(Cc2ccco2)C1c1ccc2c(c1)OCO2` (stereo not given): the inhibition was -9.04%.
Consider `CC(C)NC(=O)C(=O)NCCc1ccc(Cl)cc1`, for which the inhibition was -1.47%.
As to `CCOC(=O)c1c(C)[nH]c(NC(=O)Nc2c(C)n(C)n(-c3ccccc3)c2=O)c1C`, the inhibition was -2.03%.
`COc1ccc(O)c2c(=O)c3c(OC)cc4c(c3oc12)C1C=COC1O4` (stereo not given): the inhibition is -3.61%.
To `Cn1cc(CN2CCCC(C(=O)c3ccc(-c4ccccc4)cc3)C2)cn1` (stereo not given) belongs -1.15%; to `CSc1ccccc1C(=O)C1CCCN(Cc2cnn(-c3ccccc3)c2)C1` (stereo not given), 0.775%.
